# From publication PMC5540273 (PLoS ONE, 2017)
# System: SIK2
# Settings: concentration: 1 μM, replicates: in singlicate; n = 1
# 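Also: KINOMEscan kinase panel screen.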
row,Structure (SMILES),%Inh [%]
1,O=C(NCCCN1CCCC1=O)c1cnc(NCc2cc(Cl)ccc2Cl)nc1NC1CCNCC1,0
2,Cn1cc(-c2ccc3c(c2)CCN3C(=O)Cc2cccc(C(F)(F)F)c2)c2c(N)ncnc21 [GSK2606414],0
3,CN1c2ccc(-c3ccc(C(=O)NCCO)cc3)cc2-c2[nH]ncc2S1(=O)=O,16
4,CSc1nn2c(=O)cc(N3CCOCC3)nc2n1Cc1cccc(Cl)c1Cl [GSK2347225],72
5,Cc1cccc(-c2nc(Nc3ccc4[nH]nnc4c3)c3ccccc3n2)n1 [GW867587],0
6,O=C(CCO)NCCn1ccc2ncnc(Nc3ccc(Oc4cccc(C(F)(F)F)c4)c(Cl)c3)c21,16
7,Cc1ccc(O)cc1Nc1cc(C(F)(F)F)nc2ccc(-c3ccncc3)cc12 [GW630823],11
8,CCC(CC)(CC)n1cnc2c(N)ncnc21 [SKF-97620],1
9,Fc1cccc(COc2ccc(Nc3ncnc4cc[nH]c34)cc2Cl)c1,0
10,Fc1ccc(-c2ncn(CCCNCc3ccccc3)c2-c2ccncc2)cc1,0
11,COc1ccc(Nc2nccc(N3CCC(NC(=O)Nc4ccc5c(c4)OCO5)C3)n2)cc1 (stereo not drawn) [GSK1379745],0
12,CSc1ccc(NC2=C(c3ccccc3Cl)C(=O)NC2=O)cc1 [SB-342411],5
13,FC(F)(F)c1ccc(-c2cc(-c3c[nH]nc3-c3ccccn3)ccn2)cc1 [GW599550],0
14,O=C(Nc1n[nH]c2nc(-c3ccco3)c(Br)cc12)c1ccc(CN2CCCC2)cc1.O=C(O)[C@H](O)[C@@H](O)C(=O)O [SB-742352],3
15,Clc1cc(Nc2ncnc3cc[nH]c23)ccc1OCc1ccccn1,8
16,COc1ccc(NC(=O)Nc2ccc(C)c(-c3ccc(C(=O)Nc4ccncc4)cc3)c2)cc1 [GSK1398475],0
17,Fc1ccc(Nc2nccc(-c3c(-c4ccc(Cl)cc4)nn4ncccc34)n2)cc1F [GW829058],0
18,Nc1nc(-c2ccc3c(N)n[nH]c3c2)cc(N2CCC[C@@H](C(=O)Nc3ccccc3)C2)n1.O=C(O)C(F)(F)F.O=C(O)C(F)(F)F [GSK2288359],0

row,Structure (SMILES),%Inh [%]
1,CS(=O)(=O)CCNCc1nc(-c2ccc3ncnc(Nc4ccc(OCc5cccc(F)c5)c(Cl)c4)c3c2)cs1.Cl [GW583340],0
2,Cl.Cl.c1ccc(-c2cc3ccncc3cc2OC2CCNCC2)cc1 [GSK1122999],0
3,COC(=O)c1c(-c2ccccc2)c2cc(Cl)ccc2c(=O)n1Cc1ccc(S(C)(=O)=O)cc1,9
4,OCCOCCn1ccc2ncnc(Nc3ccc(Oc4cccc(Cl)c4)c(Cl)c3)c21,0
5,CC(C)(C)c1ccc(-n2cnc3c(N)ncnc32)cc1 [SKF-97263],7
6,CNc1nccc(-c2c(-c3ccc(F)cc3)ncn2CCCN2CCOCC2)n1 [SB-222516],0
7,CN1CCC(n2cnc(-c3ccc(F)cc3)c2-c2ccnc(NC3CCNCC3)n2)CC1 [SB-229482],0
8,CC(C)(C)OC(=O)NC1CCCN(c2cc(-c3ccc4c(N)n[nH]c4c3)nc(N)n2)C1 (stereo not drawn) [GSK2286096],0
9,Cl.Fc1ccccc1COc1ccc(Nc2ncnc3ccc(-c4nnc(C(F)(F)F)o4)cc23)cc1Cl [GW424170],0
10,Clc1ccc(-c2cc(-c3c[nH]nc3-c3ccccn3)ccn2)cc1 [GW681251],0
11,CC(C)N1CCC(n2cnc(-c3ccc(F)cc3)c2-c2ccnc(N)n2)CC1 [SB-223132],4
12,FC(F)(F)c1cc(Nc2nccc(-c3c(-c4ccc(Cl)cc4)nn4ncccc34)n2)ccc1Cl [GW829351],0
13,COc1cc2ncnc(Nc3ccc(OCc4ccccc4Br)c(Cl)c3)c2cc1OC.Cl [GI261590],12
14,Clc1cccc(-c2nc(Nc3ccncc3)c3ccccc3n2)c1 [GW873004],0
15,Cl.Cn1ccc(-c2cccc(Nc3ccnc4cc(-c5nccs5)ccc34)c2)n1 [GW525701],0
16,COc1cc2c(Nc3cccc(NC(=O)c4ccccc4)c3)ncnc2cc1OCCCN1CCOCC1 [GSK223810],7
17,N#Cc1ccc(Oc2ccc(Nc3ncnc4cc[nH]c34)cc2Cl)cc1,37
18,Cn1ccc2ncnc(Oc3ccc(NC(=O)Nc4cccnc4)c(Cl)c3)c21,0

# System: SIK
# Settings: concentration: 1 μM, replicates: in singlicate; n = 1
row,Structure (SMILES),%Inh [%]
1,O=C(NCCCN1CCCC1=O)c1cnc(NCc2cc(Cl)ccc2Cl)nc1NC1CCNCC1,7
2,Cn1cc(-c2ccc3c(c2)CCN3C(=O)Cc2cccc(C(F)(F)F)c2)c2c(N)ncnc21 [GSK2606414],0
3,CN1c2ccc(-c3ccc(C(=O)NCCO)cc3)cc2-c2[nH]ncc2S1(=O)=O,16
4,CSc1nn2c(=O)cc(N3CCOCC3)nc2n1Cc1cccc(Cl)c1Cl [GSK2347225],13
5,Cc1cccc(-c2nc(Nc3ccc4[nH]nnc4c3)c3ccccc3n2)n1 [GW867587],0
6,O=C(CCO)NCCn1ccc2ncnc(Nc3ccc(Oc4cccc(C(F)(F)F)c4)c(Cl)c3)c21,10
7,Cc1ccc(O)cc1Nc1cc(C(F)(F)F)nc2ccc(-c3ccncc3)cc12 [GW630823],4
8,CCC(CC)(CC)n1cnc2c(N)ncnc21 [SKF-97620],0
9,Fc1cccc(COc2ccc(Nc3ncnc4cc[nH]c34)cc2Cl)c1,15
10,Fc1ccc(-c2ncn(CCCNCc3ccccc3)c2-c2ccncc2)cc1,9
11,COc1ccc(Nc2nccc(N3CCC(NC(=O)Nc4ccc5c(c4)OCO5)C3)n2)cc1 (stereo not drawn) [GSK1379745],6
12,CSc1ccc(NC2=C(c3ccccc3Cl)C(=O)NC2=O)cc1 [SB-342411],0
13,FC(F)(F)c1ccc(-c2cc(-c3c[nH]nc3-c3ccccn3)ccn2)cc1 [GW599550],0
14,O=C(Nc1n[nH]c2nc(-c3ccco3)c(Br)cc12)c1ccc(CN2CCCC2)cc1.O=C(O)[C@H](O)[C@@H](O)C(=O)O [SB-742352],0
15,Clc1cc(Nc2ncnc3cc[nH]c23)ccc1OCc1ccccn1,16
16,COc1ccc(NC(=O)Nc2ccc(C)c(-c3ccc(C(=O)Nc4ccncc4)cc3)c2)cc1 [GSK1398475],7
17,Fc1ccc(Nc2nccc(-c3c(-c4ccc(Cl)cc4)nn4ncccc34)n2)cc1F [GW829058],0
18,Nc1nc(-c2ccc3c(N)n[nH]c3c2)cc(N2CCC[C@@H](C(=O)Nc3ccccc3)C2)n1.O=C(O)C(F)(F)F.O=C(O)C(F)(F)F [GSK2288359],0

row,Structure (SMILES),%Inh [%]
1,CS(=O)(=O)CCNCc1nc(-c2ccc3ncnc(Nc4ccc(OCc5cccc(F)c5)c(Cl)c4)c3c2)cs1.Cl [GW583340],0
2,Cl.Cl.c1ccc(-c2cc3ccncc3cc2OC2CCNCC2)cc1 [GSK1122999],0
3,COC(=O)c1c(-c2ccccc2)c2cc(Cl)ccc2c(=O)n1Cc1ccc(S(C)(=O)=O)cc1,2
4,OCCOCCn1ccc2ncnc(Nc3ccc(Oc4cccc(Cl)c4)c(Cl)c3)c21,0
5,CC(C)(C)c1ccc(-n2cnc3c(N)ncnc32)cc1 [SKF-97263],0
6,CNc1nccc(-c2c(-c3ccc(F)cc3)ncn2CCCN2CCOCC2)n1 [SB-222516],12
7,CN1CCC(n2cnc(-c3ccc(F)cc3)c2-c2ccnc(NC3CCNCC3)n2)CC1 [SB-229482],12
8,CC(C)(C)OC(=O)NC1CCCN(c2cc(-c3ccc4c(N)n[nH]c4c3)nc(N)n2)C1 (stereo not drawn) [GSK2286096],0
9,Cl.Fc1ccccc1COc1ccc(Nc2ncnc3ccc(-c4nnc(C(F)(F)F)o4)cc23)cc1Cl [GW424170],1
10,Clc1ccc(-c2cc(-c3c[nH]nc3-c3ccccn3)ccn2)cc1 [GW681251],0
11,CC(C)N1CCC(n2cnc(-c3ccc(F)cc3)c2-c2ccnc(N)n2)CC1 [SB-223132],14
12,FC(F)(F)c1cc(Nc2nccc(-c3c(-c4ccc(Cl)cc4)nn4ncccc34)n2)ccc1Cl [GW829351],0
13,COc1cc2ncnc(Nc3ccc(OCc4ccccc4Br)c(Cl)c3)c2cc1OC.Cl [GI261590],0
14,Clc1cccc(-c2nc(Nc3ccncc3)c3ccccc3n2)c1 [GW873004],63
15,Cl.Cn1ccc(-c2cccc(Nc3ccnc4cc(-c5nccs5)ccc34)c2)n1 [GW525701],0
16,COc1cc2c(Nc3cccc(NC(=O)c4ccccc4)c3)ncnc2cc1OCCCN1CCOCC1 [GSK223810],0
17,N#Cc1ccc(Oc2ccc(Nc3ncnc4cc[nH]c34)cc2Cl)cc1,0
18,Cn1ccc2ncnc(Oc3ccc(NC(=O)Nc4cccnc4)c(Cl)c3)c21,19
